This is an account of results in PubChem BioAssay AID720618 (Broad Institute, 2013).

The test is described as follows: caspase-3/7 apoptosis induction in HeLa, late-stage follow-up, mechanism study for HRAS target identification, cell-based, caspase 3/7 luminescence, several timepoints, dry powder (AID 720618). The following applies: max activity: measured here: caspase 3/7, second timepoint, at 35 µM, stronger effect = higher value.

Molecules are shown by their SMILES. Inconclusive results are not listed. Calls of active or inactive are those of the source. No rule for the calls is given here.

Take `Cc1onc(C(=O)N2CCN(C(c3ccc(Cl)cc3)c3ccc(OCCOCCOCCNC(=O)OC(C)(C)C)cc3)CC2)c1[N+](=O)[O-]` (configuration not stated): the max activity came to 35.4% and the outcome was inactive.
